# How the values were obtained:
# Assay in all cases: DAPPL (digital affinity profiling via proximity ligation, sequencing); 10 mM Tris-HCl pH 7.5, 50 mM NaCl, 1 mM DTT, 4% glycerol, room temperature, 30 min; GST-TFs on glutathione beads, 16-mer random dsDNA library, 0.1% formaldehyde crosslink after washing; high values mean tight binding
# FEV = molecular target: T1, FEV (Homo sapiens, UniProt Q99581 1-238); details: protein: recombinant; tags: N-terminal GST; dsDNA, one strand shown
# T1 sequence: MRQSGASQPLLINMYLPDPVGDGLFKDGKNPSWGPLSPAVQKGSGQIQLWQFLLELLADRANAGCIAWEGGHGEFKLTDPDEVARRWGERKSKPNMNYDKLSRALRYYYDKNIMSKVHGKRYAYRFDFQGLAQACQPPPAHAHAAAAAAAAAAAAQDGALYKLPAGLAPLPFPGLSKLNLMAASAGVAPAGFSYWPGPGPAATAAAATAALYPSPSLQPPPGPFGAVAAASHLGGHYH
# In short: (§1)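 Binding signal is each hexamer's read frequency for a factor divided by its frequency in the tag-only sample. The factors were GST-fused human transcription factors from yeast, captured on glutathione beads, DNA-barcoded and pooled with that sample. Pools were incubated with 200 nmole of a random double-stranded 16-mer DNA library in Tris/NaCl/DTT/glycerol buffer at room temperature for 30 min, then washed, crosslinked with 0.1% formaldehyde, proximity-ligated with BsaI/T4 ligase (1 h, 37 °C), PCR-amplified and sequenced on an Illumina NextSeq500.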
# ETV5 = ETV5 (Homo sapiens, UniProt P41161 1-510); details: protein: recombinant; tags: N-terminal GST; dsDNA, one strand shown
# Chain of ETV5 (P41161 whole entry): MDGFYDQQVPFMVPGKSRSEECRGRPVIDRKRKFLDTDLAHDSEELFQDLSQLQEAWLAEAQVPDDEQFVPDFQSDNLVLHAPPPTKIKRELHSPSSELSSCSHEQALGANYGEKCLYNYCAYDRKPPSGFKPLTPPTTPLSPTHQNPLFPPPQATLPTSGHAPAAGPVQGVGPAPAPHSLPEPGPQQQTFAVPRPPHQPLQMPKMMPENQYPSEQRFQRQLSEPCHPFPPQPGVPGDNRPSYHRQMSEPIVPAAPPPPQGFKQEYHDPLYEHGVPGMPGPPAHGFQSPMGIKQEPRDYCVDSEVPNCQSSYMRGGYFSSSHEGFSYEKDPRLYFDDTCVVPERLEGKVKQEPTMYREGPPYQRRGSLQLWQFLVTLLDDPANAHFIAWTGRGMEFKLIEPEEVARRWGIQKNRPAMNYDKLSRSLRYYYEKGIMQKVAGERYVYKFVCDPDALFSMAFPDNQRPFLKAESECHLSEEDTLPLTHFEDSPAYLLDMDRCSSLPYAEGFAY
# In short: as §1
# HSF1 = HSF1 (Homo sapiens, UniProt Q00613 1-529); details: protein: recombinant; tags: N-terminal GST; chain copies: 3; dsDNA, one strand shown
# Chain of HSF1 (Q00613 whole entry): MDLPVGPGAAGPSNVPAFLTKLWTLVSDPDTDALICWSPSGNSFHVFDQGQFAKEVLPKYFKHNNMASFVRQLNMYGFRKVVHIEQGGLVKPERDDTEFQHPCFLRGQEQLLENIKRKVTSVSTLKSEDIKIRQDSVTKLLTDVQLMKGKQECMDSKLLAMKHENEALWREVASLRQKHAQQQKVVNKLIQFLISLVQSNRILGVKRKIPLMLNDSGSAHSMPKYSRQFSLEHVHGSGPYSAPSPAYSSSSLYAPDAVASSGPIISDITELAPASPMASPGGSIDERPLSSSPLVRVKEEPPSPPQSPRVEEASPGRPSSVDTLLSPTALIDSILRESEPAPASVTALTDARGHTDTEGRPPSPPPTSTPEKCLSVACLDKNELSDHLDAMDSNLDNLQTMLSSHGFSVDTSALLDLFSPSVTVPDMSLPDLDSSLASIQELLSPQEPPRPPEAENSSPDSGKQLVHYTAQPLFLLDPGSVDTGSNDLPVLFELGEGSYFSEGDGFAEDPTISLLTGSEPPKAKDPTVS
# In short: as §1
# SPIC = molecular target: T2, SPIC (Homo sapiens, UniProt Q8N5J4 1-248); details: protein: recombinant; tags: N-terminal GST; dsDNA, one strand shown
# T2 sequence: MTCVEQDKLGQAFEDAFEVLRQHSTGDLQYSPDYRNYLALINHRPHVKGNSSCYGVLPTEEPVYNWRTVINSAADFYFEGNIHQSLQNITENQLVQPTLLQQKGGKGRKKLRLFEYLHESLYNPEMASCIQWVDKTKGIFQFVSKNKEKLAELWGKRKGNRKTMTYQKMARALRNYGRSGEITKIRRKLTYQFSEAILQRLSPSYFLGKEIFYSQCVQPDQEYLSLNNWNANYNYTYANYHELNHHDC
# In short: as §1
# ELF4 = ELF4 (Homo sapiens, UniProt Q99607 1-663); details: protein: recombinant; tags: N-terminal GST; dsDNA, one strand shown
# Chain of ELF4 (Q99607 whole entry): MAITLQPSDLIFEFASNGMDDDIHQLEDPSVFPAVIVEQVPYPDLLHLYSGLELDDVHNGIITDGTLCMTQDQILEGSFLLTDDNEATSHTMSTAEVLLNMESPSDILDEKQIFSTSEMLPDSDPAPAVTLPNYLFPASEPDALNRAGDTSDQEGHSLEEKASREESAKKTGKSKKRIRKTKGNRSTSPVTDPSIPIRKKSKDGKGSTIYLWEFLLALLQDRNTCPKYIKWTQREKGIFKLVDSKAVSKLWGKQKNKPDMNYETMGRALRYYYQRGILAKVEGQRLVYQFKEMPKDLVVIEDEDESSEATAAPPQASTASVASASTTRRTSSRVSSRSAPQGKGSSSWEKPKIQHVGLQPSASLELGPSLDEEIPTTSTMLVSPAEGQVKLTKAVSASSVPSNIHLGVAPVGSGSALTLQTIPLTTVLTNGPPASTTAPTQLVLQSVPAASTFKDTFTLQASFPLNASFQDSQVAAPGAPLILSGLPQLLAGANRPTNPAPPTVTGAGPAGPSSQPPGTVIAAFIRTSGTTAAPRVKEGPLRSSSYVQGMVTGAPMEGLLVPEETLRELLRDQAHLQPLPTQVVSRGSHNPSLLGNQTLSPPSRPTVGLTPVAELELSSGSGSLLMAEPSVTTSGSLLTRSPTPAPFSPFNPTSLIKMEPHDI
# In short: as §1
# ELK4 = molecular target: T3, ELK4 (Homo sapiens, UniProt P28324-2 1-405); details: protein: recombinant; tags: N-terminal GST; dsDNA, one strand shown
# T3 sequence: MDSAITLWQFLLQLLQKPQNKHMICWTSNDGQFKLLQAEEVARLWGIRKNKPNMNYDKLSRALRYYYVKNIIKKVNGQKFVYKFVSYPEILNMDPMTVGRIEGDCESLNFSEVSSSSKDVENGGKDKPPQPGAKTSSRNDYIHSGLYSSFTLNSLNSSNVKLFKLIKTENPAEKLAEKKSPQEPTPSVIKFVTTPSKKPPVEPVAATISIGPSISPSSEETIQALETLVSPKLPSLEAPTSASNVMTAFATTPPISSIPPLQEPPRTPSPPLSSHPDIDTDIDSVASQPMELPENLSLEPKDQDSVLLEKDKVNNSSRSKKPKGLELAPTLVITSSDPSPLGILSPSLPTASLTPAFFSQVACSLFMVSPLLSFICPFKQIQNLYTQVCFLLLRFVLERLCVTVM
# In short: as §1
# ETV2 = molecular target: T4, ETV2 (Homo sapiens, UniProt O00321 1-342); details: protein: recombinant; tags: N-terminal GST; dsDNA, one strand shown
# T4 sequence: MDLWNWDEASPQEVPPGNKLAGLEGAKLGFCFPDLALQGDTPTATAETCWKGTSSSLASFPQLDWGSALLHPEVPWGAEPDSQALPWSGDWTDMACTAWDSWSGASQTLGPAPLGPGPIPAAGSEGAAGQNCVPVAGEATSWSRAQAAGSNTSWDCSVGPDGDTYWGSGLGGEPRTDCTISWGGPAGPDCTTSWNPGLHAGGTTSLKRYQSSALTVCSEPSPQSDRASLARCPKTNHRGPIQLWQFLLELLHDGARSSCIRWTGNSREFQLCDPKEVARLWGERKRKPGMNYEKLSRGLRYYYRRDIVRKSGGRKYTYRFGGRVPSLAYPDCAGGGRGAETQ
# In short: as §1
# ELF3 = molecular target: T5, ELF3 (Homo sapiens, UniProt P78545 1-371); details: protein: recombinant; tags: N-terminal GST; dsDNA, one strand shown
# T5 sequence: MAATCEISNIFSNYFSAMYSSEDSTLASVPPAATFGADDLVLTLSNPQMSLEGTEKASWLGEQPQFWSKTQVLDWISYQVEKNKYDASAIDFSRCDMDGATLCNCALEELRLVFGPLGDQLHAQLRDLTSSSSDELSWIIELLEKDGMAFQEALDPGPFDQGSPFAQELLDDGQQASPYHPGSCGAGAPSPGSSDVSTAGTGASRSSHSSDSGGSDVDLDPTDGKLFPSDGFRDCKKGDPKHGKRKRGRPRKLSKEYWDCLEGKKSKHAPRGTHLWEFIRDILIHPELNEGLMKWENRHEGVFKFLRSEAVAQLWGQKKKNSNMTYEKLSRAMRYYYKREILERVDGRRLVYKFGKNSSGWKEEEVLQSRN
# In short: as §1
# CRX = CRX (Homo sapiens, UniProt O43186 1-299); details: protein: recombinant; tags: N-terminal GST; dsDNA, one strand shown
# Chain of CRX (O43186 whole entry): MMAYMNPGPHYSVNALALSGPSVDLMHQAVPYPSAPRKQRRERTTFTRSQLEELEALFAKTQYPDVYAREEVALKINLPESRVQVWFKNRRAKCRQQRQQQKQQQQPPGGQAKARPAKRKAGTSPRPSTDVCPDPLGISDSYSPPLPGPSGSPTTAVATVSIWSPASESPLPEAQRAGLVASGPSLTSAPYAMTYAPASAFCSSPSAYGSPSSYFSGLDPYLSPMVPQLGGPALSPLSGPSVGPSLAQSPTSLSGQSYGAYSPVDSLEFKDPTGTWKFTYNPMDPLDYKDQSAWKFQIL
# In short: as §1
# ETV1 = ETV1 (Homo sapiens, UniProt P50549 1-477); details: protein: recombinant; tags: N-terminal GST; dsDNA, one strand shown
# Chain of ETV1 (P50549 whole entry): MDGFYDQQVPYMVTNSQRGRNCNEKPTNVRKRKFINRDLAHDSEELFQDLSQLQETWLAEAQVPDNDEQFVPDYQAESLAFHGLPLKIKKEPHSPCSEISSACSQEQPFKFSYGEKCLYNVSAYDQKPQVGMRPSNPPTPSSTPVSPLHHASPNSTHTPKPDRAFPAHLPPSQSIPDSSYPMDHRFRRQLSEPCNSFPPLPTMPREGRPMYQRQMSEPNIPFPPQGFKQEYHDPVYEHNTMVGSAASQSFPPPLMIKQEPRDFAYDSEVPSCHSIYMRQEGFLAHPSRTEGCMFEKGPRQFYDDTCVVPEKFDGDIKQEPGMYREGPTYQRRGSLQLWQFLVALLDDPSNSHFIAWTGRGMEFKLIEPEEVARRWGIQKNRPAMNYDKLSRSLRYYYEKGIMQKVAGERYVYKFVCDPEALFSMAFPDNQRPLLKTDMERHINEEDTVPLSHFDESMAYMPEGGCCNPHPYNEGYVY
# In short: as §1
# ERF = molecular target: T6, ERF (Homo sapiens, UniProt P50548 1-548); details: protein: recombinant; tags: N-terminal GST; dsDNA, one strand shown
# T6 sequence: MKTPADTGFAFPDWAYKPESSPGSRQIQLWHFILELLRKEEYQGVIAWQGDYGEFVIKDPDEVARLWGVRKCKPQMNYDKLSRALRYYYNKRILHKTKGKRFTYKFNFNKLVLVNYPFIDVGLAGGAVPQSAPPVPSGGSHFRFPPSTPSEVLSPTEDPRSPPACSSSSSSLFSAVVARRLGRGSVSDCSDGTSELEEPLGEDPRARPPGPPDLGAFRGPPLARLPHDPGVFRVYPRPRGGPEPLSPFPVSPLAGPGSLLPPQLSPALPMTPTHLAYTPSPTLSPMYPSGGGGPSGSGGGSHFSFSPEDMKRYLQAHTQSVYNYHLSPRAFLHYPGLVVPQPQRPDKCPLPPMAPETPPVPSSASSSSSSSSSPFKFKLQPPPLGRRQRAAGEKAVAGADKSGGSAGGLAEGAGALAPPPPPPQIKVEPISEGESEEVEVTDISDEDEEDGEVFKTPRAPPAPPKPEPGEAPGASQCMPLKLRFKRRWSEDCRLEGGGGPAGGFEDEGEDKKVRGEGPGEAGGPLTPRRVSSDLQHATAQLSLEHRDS
# In short: as §1
# ETV3L = molecular target: T7, ETV3L (Homo sapiens, UniProt Q6ZN32 1-361); details: protein: recombinant; tags: N-terminal GST; dsDNA, one strand shown
# T7 sequence: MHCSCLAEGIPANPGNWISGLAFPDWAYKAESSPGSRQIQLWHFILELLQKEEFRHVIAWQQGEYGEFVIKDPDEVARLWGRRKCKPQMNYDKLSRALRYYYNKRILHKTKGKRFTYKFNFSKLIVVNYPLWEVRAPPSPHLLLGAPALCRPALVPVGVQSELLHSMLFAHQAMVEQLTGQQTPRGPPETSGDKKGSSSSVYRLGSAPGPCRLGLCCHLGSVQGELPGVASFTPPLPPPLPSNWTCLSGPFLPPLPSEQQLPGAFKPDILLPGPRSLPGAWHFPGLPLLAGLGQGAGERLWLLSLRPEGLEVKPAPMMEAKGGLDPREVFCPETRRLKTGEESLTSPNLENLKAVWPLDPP
# In short: as §1
# ETS2 = molecular target: T8, ETS2 (Homo sapiens, UniProt P15036 1-469); details: protein: recombinant; tags: N-terminal GST; dsDNA, one strand shown
# T8 sequence: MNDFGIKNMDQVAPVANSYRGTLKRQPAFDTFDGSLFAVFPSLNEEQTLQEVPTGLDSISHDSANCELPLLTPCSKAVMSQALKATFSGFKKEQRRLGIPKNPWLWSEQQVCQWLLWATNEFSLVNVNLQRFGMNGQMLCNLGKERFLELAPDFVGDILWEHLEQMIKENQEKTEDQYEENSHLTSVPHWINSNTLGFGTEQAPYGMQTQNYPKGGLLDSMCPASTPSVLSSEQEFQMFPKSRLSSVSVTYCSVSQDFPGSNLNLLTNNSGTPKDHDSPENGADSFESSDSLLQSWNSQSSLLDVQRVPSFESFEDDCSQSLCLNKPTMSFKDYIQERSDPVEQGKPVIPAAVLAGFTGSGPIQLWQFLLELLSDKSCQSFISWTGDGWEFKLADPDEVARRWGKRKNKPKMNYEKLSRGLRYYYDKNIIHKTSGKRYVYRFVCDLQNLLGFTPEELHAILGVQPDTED
# In short: as §1
# SPDEF = molecular target: T9, SPDEF (Homo sapiens, UniProt O95238 1-335); details: protein: recombinant; tags: N-terminal GST; dsDNA, one strand shown
# T9 sequence: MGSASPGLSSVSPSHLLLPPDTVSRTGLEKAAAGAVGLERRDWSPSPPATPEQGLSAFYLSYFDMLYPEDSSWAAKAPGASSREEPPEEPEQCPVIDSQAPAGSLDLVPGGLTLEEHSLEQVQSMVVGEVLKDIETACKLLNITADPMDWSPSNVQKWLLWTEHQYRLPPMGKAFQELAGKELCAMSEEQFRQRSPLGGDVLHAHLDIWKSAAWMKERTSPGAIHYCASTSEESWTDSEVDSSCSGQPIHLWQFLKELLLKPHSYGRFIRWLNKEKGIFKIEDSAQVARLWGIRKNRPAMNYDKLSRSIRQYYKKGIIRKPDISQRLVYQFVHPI
# In short: as §1
# ETV7 = molecular target: T10, ETV7 (Homo sapiens, UniProt Q9Y603 1-341); details: protein: recombinant; tags: N-terminal GST; dsDNA, one strand shown
# T10 sequence: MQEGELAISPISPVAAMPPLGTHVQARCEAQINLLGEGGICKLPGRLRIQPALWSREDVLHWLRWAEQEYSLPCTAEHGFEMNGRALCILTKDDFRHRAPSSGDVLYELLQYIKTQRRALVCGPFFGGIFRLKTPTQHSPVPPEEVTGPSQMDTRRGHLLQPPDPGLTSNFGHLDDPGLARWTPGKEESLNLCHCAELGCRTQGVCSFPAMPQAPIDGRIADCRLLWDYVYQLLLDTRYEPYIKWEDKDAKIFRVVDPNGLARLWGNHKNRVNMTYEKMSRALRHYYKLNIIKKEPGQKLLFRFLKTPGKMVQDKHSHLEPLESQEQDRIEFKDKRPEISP
# In short: as §1
# ELF5 = molecular target: T11, ELF5 (Homo sapiens, UniProt Q9UKW6-2 1-255); details: protein: recombinant; tags: N-terminal GST; dsDNA, one strand shown
# T11 sequence: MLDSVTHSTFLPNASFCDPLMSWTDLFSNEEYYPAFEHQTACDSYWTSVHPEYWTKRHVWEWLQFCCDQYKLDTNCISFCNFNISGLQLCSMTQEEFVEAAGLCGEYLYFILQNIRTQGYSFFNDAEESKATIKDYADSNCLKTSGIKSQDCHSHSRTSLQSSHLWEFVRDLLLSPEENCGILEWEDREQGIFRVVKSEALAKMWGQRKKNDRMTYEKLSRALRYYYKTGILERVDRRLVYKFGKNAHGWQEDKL
# In short: as §1
# ETV3 = molecular target: T12, ETV3 (Homo sapiens, UniProt P41162-2 1-143); details: protein: recombinant; tags: N-terminal GST; dsDNA, one strand shown
# T12 sequence: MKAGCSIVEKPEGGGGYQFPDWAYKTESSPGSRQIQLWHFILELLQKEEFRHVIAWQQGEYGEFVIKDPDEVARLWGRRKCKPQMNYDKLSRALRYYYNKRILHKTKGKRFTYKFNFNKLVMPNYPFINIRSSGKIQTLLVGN
# In short: as §1
# ETV6 = ETV6 (Homo sapiens, UniProt P41212 1-452); details: protein: recombinant; tags: N-terminal GST; dsDNA, one strand shown
# Chain of ETV6 (P41212 whole entry): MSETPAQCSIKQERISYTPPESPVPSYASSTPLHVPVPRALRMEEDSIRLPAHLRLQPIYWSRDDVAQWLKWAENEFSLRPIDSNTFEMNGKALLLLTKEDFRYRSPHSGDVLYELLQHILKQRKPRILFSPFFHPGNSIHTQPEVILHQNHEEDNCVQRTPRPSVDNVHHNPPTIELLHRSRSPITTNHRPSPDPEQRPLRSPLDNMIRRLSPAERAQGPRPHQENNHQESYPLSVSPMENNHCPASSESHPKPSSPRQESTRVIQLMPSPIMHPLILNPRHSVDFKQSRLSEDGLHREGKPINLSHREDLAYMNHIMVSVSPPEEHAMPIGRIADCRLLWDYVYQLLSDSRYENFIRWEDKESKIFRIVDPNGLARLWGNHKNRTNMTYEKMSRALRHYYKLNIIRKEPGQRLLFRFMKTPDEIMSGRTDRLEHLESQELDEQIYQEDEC
# In short: as §1
sequence,measurement,setting,value
GATTCT,binding signal,FEV,"1.13 fold enrichment (6-mer frequency, TF over GST control)"
same,binding signal,ETV5,"1.18 fold enrichment (6-mer frequency, TF over GST control)"
same,binding signal,HSF1,"2.08 fold enrichment (6-mer frequency, TF over GST control)"
same,binding signal,SPIC,"1.11 fold enrichment (6-mer frequency, TF over GST control)"
same,binding signal,ELF4,"1.19 fold enrichment (6-mer frequency, TF over GST control)"
same,binding signal,ELK4,"1.36 fold enrichment (6-mer frequency, TF over GST control)"
same,binding signal,ETV2,"1.15 fold enrichment (6-mer frequency, TF over GST control)"
same,binding signal,ELF3,"1.05 fold enrichment (6-mer frequency, TF over GST control)"
same,binding signal,CRX,"1.58 fold enrichment (6-mer frequency, TF over GST control)"
same,binding signal,ETV1,"1.25 fold enrichment (6-mer frequency, TF over GST control)"
same,binding signal,ERF,"1.13 fold enrichment (6-mer frequency, TF over GST control)"
same,binding signal,ETV3L,"1.17 fold enrichment (6-mer frequency, TF over GST control)"
same,binding signal,ETS2,"1.23 fold enrichment (6-mer frequency, TF over GST control)"
same,binding signal,SPDEF,"1.09 fold enrichment (6-mer frequency, TF over GST control)"
same,binding signal,ETV7,"1.23 fold enrichment (6-mer frequency, TF over GST control)"
same,binding signal,ELF5,"1.11 fold enrichment (6-mer frequency, TF over GST control)"
same,binding signal,ETV3,"1.28 fold enrichment (6-mer frequency, TF over GST control)"
same,binding signal,ETV6,"1.19 fold enrichment (6-mer frequency, TF over GST control)"

# Reference: article PMC7862700, “An all-to-all approach to the identification of sequence-specific readers for epigenetic DNA modifications on cytosine”
